Bioassay records from PubChem BioAssay.
TSHR ag – TSH receptor (human) agonism | 73,000 compounds, 0.48% hits | Potency, µM (series often up to 57.1 µM), actives largely listed as activators | HEK293-CNG-TSHR cells (CNG channel as cAMP sensor), membrane potential dye, cAMP; active = well fitted activation curve with a large enough effect in the main read-out, with a control signal flat, not every such curve was filed as active; inconclusive = small, poorly fitted or top-dose-only effect, or a change in a side signal; inactive = no such curve, though single readings can be large or run the other way; reference of the percent scale not stated here;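 note: the control signal comes from parental cells without the receptor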
Target sequence (P16473 whole entry, looked up): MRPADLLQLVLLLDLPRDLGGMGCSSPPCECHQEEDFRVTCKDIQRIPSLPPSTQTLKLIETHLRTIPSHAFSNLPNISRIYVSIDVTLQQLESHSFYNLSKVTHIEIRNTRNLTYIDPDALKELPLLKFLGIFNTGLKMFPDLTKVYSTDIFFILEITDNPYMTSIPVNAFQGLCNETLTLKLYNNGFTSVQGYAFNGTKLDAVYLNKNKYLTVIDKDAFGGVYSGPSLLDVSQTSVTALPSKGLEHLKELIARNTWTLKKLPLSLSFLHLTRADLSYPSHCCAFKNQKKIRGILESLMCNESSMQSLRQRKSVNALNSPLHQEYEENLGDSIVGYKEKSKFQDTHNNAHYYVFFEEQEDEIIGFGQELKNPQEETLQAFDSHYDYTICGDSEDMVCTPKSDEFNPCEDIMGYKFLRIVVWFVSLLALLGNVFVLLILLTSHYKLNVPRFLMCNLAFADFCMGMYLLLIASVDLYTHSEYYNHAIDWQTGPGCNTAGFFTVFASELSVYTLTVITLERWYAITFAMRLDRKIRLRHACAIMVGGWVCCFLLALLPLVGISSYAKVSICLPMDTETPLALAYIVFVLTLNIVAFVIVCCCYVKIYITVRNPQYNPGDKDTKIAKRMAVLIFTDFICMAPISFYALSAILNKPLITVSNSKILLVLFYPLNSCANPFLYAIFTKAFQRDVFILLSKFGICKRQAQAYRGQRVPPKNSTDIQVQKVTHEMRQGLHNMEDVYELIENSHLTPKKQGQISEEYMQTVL
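HEK 293 cells stably expressing TSHR and a cAMP-gated CNG channel; parental CNG-only cells as counterscreen. Cells preloaded 60 min with membrane potential dye plus 100 uM RO 20-1724, then compound 30 min; fluorescence read at 590 nm.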
Peg3 imprint – inducers of genomic imprint erasure in mouse ES cells; mouse ES Peg3-LacZ reporter, beta-gal luminescence, 40 h; Potency, µM (highest dose often 60.7 µM), actives largely listed as activators; 110,000 compounds, 0.02% hits
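Imprint erasure is scored as LacZ activity from the silenced maternal Peg3 allele in feeder-free female ES cells cultured 40 h with LIF. Luminescence is normalized to in-plate negative controls and fitted to the Hill equation.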
IkB sig inh – inhibitors of IkB signaling in ABC-DLBCL cells; ABC-DLBCL IkBa-CBG/CBR dual luciferase ratio, 4 h; response scale: scaled: untreated 0%, proteasome inhibitor 100%; Potency, µM (highest dose often 57.1 µM); 110,000 compounds, 0.04% hits; active = well fitted curve in the direction sought with a large enough effect in the signal ratio, not every such curve was filed as active; inconclusive = small, poorly fitted or top-dose-only effect, or a change in a side signal; the % refers to the signal ratio;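 note: the direction sought is a rising ratio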
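In this assay, an IκBα–CBG68 fusion accumulates when IKK-driven degradation is blocked; native CBR normalizes for cell number. OCI-Ly3 cells were treated 4 h with compound and doxycycline, then green and red light read after Chroma-Glo addition.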
HEK293 cAMP ctrl – counter-screen for TSHR agonists: cAMP increase in parental HEK293; parental HEK293 CNG cAMP sensor, membrane potential fluorescence; Potency, µM (top dose mostly 57.1 µM), actives largely listed as activators; 73,000 compounds, 2.5% hits; note: nearly all actives have a fitted effect of over 55% in size
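Counterscreen for endogenous-receptor signalling: CNG-channel HEK 293 cells report cAMP rise by membrane depolarization. After 60 min dye equilibration with 100 uM RO 20-1724, compounds incubated 30 min before bottom-read fluorescence at 590 nm.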
p53ts 39C kill – p53ts cell cytotoxicity, nonpermissive temperature | 130,000 compounds, 1.5% hits | Potency, µM (top dose mostly 46.1 µM), actives largely listed as cytotoxic | AID 902 | H1299-p53A138V viability at 39C, ATP luminescence, 24 h; note: nearly all actives have a fitted effect of over 55% in size
p53ts 32C tox – cytotoxicity in p53ts cells at permissive temperature; H1299-p53A138V at 32C, ATP luminescence viability, 24 h; Potency, µM (top dose mostly 46.1 µM), usual class: cytotoxic; 130,000 compounds, 0.93% hits; AID 924; note: nearly all actives have a fitted effect of over 55% in size
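Viability by ATPlite luminescence after 24 h compound treatment (up to 46 uM) at the permissive 32C. Cells are H1299 carrying p53 A138V. Scale runs from DMSO basal to 100 uM tamoxifen as full kill; AC50 from Hill fits.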
Hits are given with their value; [ ] = dose if it differs, or a comment. An excerpt weighted towards active compounds, which were near 3.1% of everything screened. Unless noted, calls come from the whole dose curve; as a rule, active = well fitted curve in the direction sought with a large enough effect; inconclusive = small, poorly fitted or top-dose-only effect, or another doubt; inactive = no such curve, though single readings can be large; an effect the other way counts as inactive or inconclusive.

`CC(=O)N1CCC2(CCCN(C(c3ccccc3)c3ccccc3)C2)CC1` gave TSHR ag inconclusive, IkB sig inh inactive[11.4 µM], HEK293 cAMP ctrl 16µM, p53ts 39C kill inactive and p53ts 32C tox inactive.
`CN(c1ccc(OCc2nnc(-c3ccccc3)o2)cc1)S(=O)(=O)c1ccccc1` gave TSHR ag inconclusive, Peg3 imprint inactive, IkB sig inh inconclusive, HEK293 cAMP ctrl 16µM, p53ts 39C kill inactive and p53ts 32C tox inactive.
`Cc1ccc(NC(=O)COc2ccc(-c3nn(C)c(=O)c4ccccc34)cc2)c(C)c1` gave Peg3 imprint inactive[10.9 µM], IkB sig inh inconclusive, p53ts 39C kill inactive and p53ts 32C tox inactive.
`COCCNC(=O)c1nn(-c2ccc(Cl)cc2)nc1CO` gave Peg3 imprint inactive[10.9 µM], IkB sig inh inactive, p53ts 39C kill inactive and p53ts 32C tox inactive.
`Cc1cc(C(=O)NC2=NCCS2)cs1` gave TSHR ag inactive, Peg3 imprint inactive, IkB sig inh inactive, HEK293 cAMP ctrl inactive, p53ts 39C kill inconclusive and p53ts 32C tox inconclusive.
Screening COCCCNC(=O)C1CCC(Cn2c(=O)c3sccc3n(C)c2=O)CC1 (stereo not drawn) returned Peg3 imprint inactive[10.9 µM], IkB sig inh inactive, p53ts 39C kill inactive and p53ts 32C tox inactive.
Screening Cc1nnc(N2CCN(C(=O)Nc3cc(F)ccc3F)CC2)c2nn(-c3ccc(Cl)cc3)c(C)c12 returned Peg3 imprint inactive[10.9 µM], IkB sig inh inactive, p53ts 39C kill 13µM and p53ts 32C tox inconclusive.
For OC(COc1ccc2cc(Br)ccc2c1)CN1CCCC1 (stereo not drawn) the results were TSHR ag inactive, Peg3 imprint inactive, IkB sig inh inactive, HEK293 cAMP ctrl inactive, p53ts 39C kill inactive and p53ts 32C tox inactive.
Screening CCOc1ccccc1N1CCN(S(=O)(=O)c2cccs2)CC1 returned TSHR ag inconclusive, Peg3 imprint inactive, IkB sig inh inactive, HEK293 cAMP ctrl 10µM, p53ts 39C kill inactive and p53ts 32C tox inactive.
`O=C(CCn1c(=O)c2cccn2c2cccnc21)NCc1cccc(Br)c1` gave Peg3 imprint inactive[10.9 µM], IkB sig inh inactive, p53ts 39C kill inactive and p53ts 32C tox inactive.
O=C(NC1=NCCS1)c1cc2ccccc2o1 was read as Peg3 imprint inactive, IkB sig inh inconclusive, HEK293 cAMP ctrl inactive[11.4 µM], p53ts 39C kill 5.01µM and p53ts 32C tox 5.01µM.
Screening CCOc1ccc(NC(=O)CSc2nc3c(c(=O)n2C)SC(C)C3)cc1 (stereo not drawn) returned TSHR ag inactive, Peg3 imprint inactive, IkB sig inh inactive, HEK293 cAMP ctrl inactive, p53ts 39C kill inactive and p53ts 32C tox inactive.
Screening O=C1CC(c2ccccc2)Cc2nc(NCc3ccco3)ncc21 (stereo not drawn) returned TSHR ag inactive, Peg3 imprint inactive, IkB sig inh inactive, HEK293 cAMP ctrl inactive, p53ts 39C kill 7.9µM and p53ts 32C tox 6.3µM.
For CCCn1c(-c2ccc(F)cc2)nc2c(NC3CCN(Cc4ccccc4)CC3)nc(C)nc21 the results were TSHR ag inconclusive, Peg3 imprint inactive, HEK293 cAMP ctrl inconclusive, p53ts 39C kill inactive and p53ts 32C tox inactive.
For Nc1c(C(=O)Nc2ccccc2Cl)c2ccccn2c1C(=O)c1ccc(Cl)cc1 the results were Peg3 imprint inactive[10.9 µM], IkB sig inh inconclusive, p53ts 39C kill inactive and p53ts 32C tox inactive.
Cc1nc2nc(NC(=O)C(C)(C)C)[nH]n2c(=O)c1Cc1ccccc1 was read as Peg3 imprint inactive[10.9 µM], IkB sig inh inactive, p53ts 39C kill inactive and p53ts 32C tox inactive.
CC1=C(C(=O)OCc2ccccc2)C(c2ccc(C3CCCCC3)cc2)NC(=O)N1CCCCCC(=O)O (stereo not drawn) was read as TSHR ag inconclusive, Peg3 imprint inactive, HEK293 cAMP ctrl 32µM, p53ts 39C kill inactive and p53ts 32C tox inactive.
Screening COc1ccc(-c2nnc(Nc3nc4c(OC)cccc4s3)o2)cc1 returned TSHR ag inconclusive, Peg3 imprint inactive, IkB sig inh inconclusive, HEK293 cAMP ctrl inconclusive, p53ts 39C kill 13µM and p53ts 32C tox inconclusive.
Screening COc1ccc(Oc2ncc3nc(-c4cccc(C#N)c4)c(=O)n(Cc4cccc(OC)c4)c3n2)cc1 returned TSHR ag inconclusive, Peg3 imprint inconclusive, IkB sig inh inactive[11.4 µM], HEK293 cAMP ctrl 25µM, p53ts 39C kill inactive and p53ts 32C tox inactive.
COC(=O)c1scc(-c2ccc(C)cc2)c1S(=O)(=O)Nc1ccc(F)cc1F was read as Peg3 imprint inactive[10.9 µM], IkB sig inh inconclusive, p53ts 39C kill inactive and p53ts 32C tox inactive.
`CCOc1ccc(NC(=O)c2ccccc2O)cc1` gave TSHR ag inactive, Peg3 imprint inactive, IkB sig inh inconclusive, HEK293 cAMP ctrl inactive, p53ts 39C kill 7.9µM and p53ts 32C tox 7.9µM.
For CC(=O)N1[C@H](Cc2ccccc2)C=C[C@]1(C)C(=O)NCc1cc(F)cc(C(F)(F)F)c1 the results were TSHR ag inconclusive, Peg3 imprint inactive, HEK293 cAMP ctrl inconclusive, p53ts 39C kill inactive and p53ts 32C tox inactive.
For O=C(Oc1ccccc1)N1CCC2(CCCN(c3ccccn3)C2)CC1 the results were TSHR ag inconclusive, IkB sig inh inactive[11.4 µM], HEK293 cAMP ctrl 20µM, p53ts 39C kill inactive and p53ts 32C tox inactive.
`Cc1cccc(C(=O)Nc2sc3c(c2C(=O)O)CCCC3)c1` gave Peg3 imprint inactive[10.9 µM], IkB sig inh inconclusive, p53ts 39C kill 13µM and p53ts 32C tox inconclusive.
Cc1ccc(C)c(-c2[nH]c3c(c2-c2c(-n4cccc4)n(C)c(=O)[nH]c2=O)c(=O)[nH]c(=O)n3C)c1 was read as Peg3 imprint inactive[10.9 µM], IkB sig inh inactive, p53ts 39C kill inactive and p53ts 32C tox inactive.
`COc1cc(/C=C/C(=O)N2CCC=CC2=O)cc(OC)c1OC` gave Peg3 imprint inactive, p53ts 39C kill inconclusive and p53ts 32C tox 3.2µM.
`COc1ccc(C(c2nnnn2C2CCCC2)N2CCC(C)CC2)c(OC)c1` (stereo not drawn) gave TSHR ag inconclusive, Peg3 imprint inactive, IkB sig inh inconclusive, HEK293 cAMP ctrl 15.8µM, p53ts 39C kill inactive and p53ts 32C tox inactive.
`CCOc1ccc(CNS(=O)(=O)c2cc3c(cc2C)NC(=O)CO3)cc1OC` gave Peg3 imprint inactive[10.9 µM], IkB sig inh inactive, p53ts 39C kill inactive and p53ts 32C tox inactive.
For CC(=O)c1cccc(NC(=O)Cn2ccn3nc(-c4ccccc4)cc3c2=O)c1 the results were Peg3 imprint inactive[10.9 µM], IkB sig inh inconclusive, p53ts 39C kill inactive and p53ts 32C tox inactive.
